Some test systems named below: RPMI-8226 leukemia; OVCAR-8 ovarian; OVCAR-5 ovarian; OVCAR-4 ovarian; SK-OV-3 ovarian; IGROV1 ovarian; OVCAR-3 ovarian; HS 578T breast; NCI/ADR-RES ovarian.
Common to all, as to experiment: NCI-60 one-dose screen, 48 h (100 = growth as untreated, 0 = no growth, -100 = all killed)
Holding throughout (conditions): 10 µM unless noted

This is part of a sample that, as a whole, favours compounds with a hit. Of some 83,000 tested, about 20% had one in any assay.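 Single-concentration screen, 48 h exposure, 96-well plates. Endpoint: percent growth. Below 10 = active.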 A number with no mark means an inactive call. Activity calls are given as the source filed them.

For the compound `O=C(c1ccccc1)c1c(/C=C/c2ccccc2)c2ccccc2[nH]c1=O`, the growth in the assay on RPMI-8226 leukemia was 94.6%; in the assay with OVCAR-8 ovarian, 90.9%; in the assay with OVCAR-5 ovarian, 90.4%; in the assay on OVCAR-4 ovarian, 97.7%; in the assay with SK-OV-3 ovarian it was 102%; in the assay with IGROV1 ovarian it was 95.4%. Also, the growth is 97.6% with OVCAR-3 ovarian, 88.7% in the assay on HS 578T breast and 97.5% in the assay on NCI/ADR-RES ovarian.
As to `Fc1ccc(CNCCNc2ncnc3c2cnn3-c2ccccc2)cc1`, the growth in the assay on RPMI-8226 leukemia is 84.6%; in the assay on OVCAR-8 ovarian, 88%; in the assay on OVCAR-5 ovarian, 98.6%; in the assay on OVCAR-4 ovarian, 97.4%; in the assay on SK-OV-3 ovarian, 94.6%; with IGROV1 ovarian it was 94.2%. In addition, the growth in the assay with OVCAR-3 ovarian was 109%; in the assay on HS 578T breast, 92.1%; in the assay on NCI/ADR-RES ovarian, 95.8%.
Regarding `O=C(Nc1cccc(-n2cc(-c3ccncc3)c(-c3ccc(Cl)c(O)c3)n2)c1)c1ccc(N2CCOCC2)c(C(F)(F)F)c1`, the growth in the assay on RPMI-8226 leukemia was 5.19% (active); in the assay on OVCAR-8 ovarian, 37%; with OVCAR-5 ovarian it was 116%; in the assay on OVCAR-4 ovarian it was 108%; in the assay on SK-OV-3 ovarian, 74.2%; with IGROV1 ovarian, 96.8%. Further, the growth with OVCAR-3 ovarian was 56%; with HS 578T breast it was 15.5%; in the assay on NCI/ADR-RES ovarian it was 43.9%.
In the case of `C=C(C)[C@@H]1C[C@@H]2Cc3cc(F)ccc3N1O2`, the growth in the assay on RPMI-8226 leukemia was 65.2%; in the assay with OVCAR-8 ovarian it was 97.1%; in the assay on OVCAR-5 ovarian, 93.8%; with OVCAR-4 ovarian, 101%; in the assay with SK-OV-3 ovarian it was 104%; with IGROV1 ovarian, 108%. Besides, the results for the growth in the assay with OVCAR-3 ovarian, with HS 578T breast and with NCI/ADR-RES ovarian were 112%, 99% and 99.6%, respectively.
`CC(=O)Oc1cccc(S(=O)(=O)n2cc(C(=O)C(=O)Nc3ccncc3)c3ccccc32)c1`: the growth was 65.2% in the assay on RPMI-8226 leukemia; 89.7% with OVCAR-8 ovarian; 90.8% in the assay on OVCAR-5 ovarian; 78% with OVCAR-4 ovarian; 92.5% in the assay with SK-OV-3 ovarian; 84.7% in the assay on IGROV1 ovarian. Also, the growth is 101% in the assay on OVCAR-3 ovarian, 98.5% in the assay on HS 578T breast and 80.2% in the assay with NCI/ADR-RES ovarian.
On to `COc1cc(-c2nn(-c3cccc(NC(=O)Nc4cccc(C(F)(F)F)c4)c3)cc2-c2ccncc2)ccc1Cl`, for which the growth was -14.8% (active) with RPMI-8226 leukemia; -36.2% (active) with OVCAR-8 ovarian; 28.2% in the assay on OVCAR-5 ovarian; 11.1% in the assay on OVCAR-4 ovarian; 4.13% (active) in the assay with SK-OV-3 ovarian; 14% with IGROV1 ovarian. The results for the growth in the assay on OVCAR-3 ovarian, with HS 578T breast and in the assay with NCI/ADR-RES ovarian were -42% (active), -13.7% (active) and -11.9% (active), respectively.
With `O=C1c2c(Cl)c(Cl)c(Cl)c(Cl)c2C(=O)C2(Cl)CC=CCC12Cl` (configuration not stated), the growth was -32.2% (active) in the assay on RPMI-8226 leukemia; -34.9% (active) with OVCAR-8 ovarian; 95.7% with OVCAR-5 ovarian; -59.1% (active) in the assay with OVCAR-4 ovarian; 105% in the assay with SK-OV-3 ovarian; -58.7% (active) in the assay with IGROV1 ovarian. The values for the growth in the assay on OVCAR-3 ovarian, with HS 578T breast and with NCI/ADR-RES ovarian were -93.5% (active), 46.7% and 32.7%, respectively.
On to `O=C1/C(=C/c2ccc(Cl)cc2)CN(Cc2cn(CCNc3ccnc4cc(Cl)ccc34)nn2)C/C1=C\c1ccc(Cl)cc1`, for which the growth is -22% (active) in the assay on RPMI-8226 leukemia; -59.5% (active) in the assay on OVCAR-8 ovarian; -94.9% (active) in the assay on OVCAR-5 ovarian; -4.44% (active) in the assay on OVCAR-4 ovarian; -95.5% (active) in the assay on SK-OV-3 ovarian; -75.7% (active) in the assay on IGROV1 ovarian. For the same compound, the growth in the assay with OVCAR-3 ovarian is -100% (active); with HS 578T breast it was -19.8% (active); in the assay on NCI/ADR-RES ovarian, -26.6% (active).
Take `O=C(O)c1nc(-c2ccccc2)oc1N1CCOCC1`: the growth in the assay with RPMI-8226 leukemia is 107%; in the assay with OVCAR-8 ovarian it was 98.4%; in the assay on OVCAR-5 ovarian, 93.2%; with OVCAR-4 ovarian it was 108%; in the assay with SK-OV-3 ovarian it was 92.7%; with IGROV1 ovarian it was 98.2%. For the same compound, the growth with OVCAR-3 ovarian is 105%; in the assay on HS 578T breast, 86.3%; in the assay on NCI/ADR-RES ovarian, 96.6%.
Regarding `CCCCCCCC/C=C/CCCCCCCC1=NC(C)(C)CN1C(C)(C)CO`, the growth is -21.7% (active) with RPMI-8226 leukemia; 37.1% in the assay with OVCAR-8 ovarian; 65.1% with OVCAR-5 ovarian; 42.5% in the assay on OVCAR-4 ovarian; 70.3% in the assay on SK-OV-3 ovarian; 1.53% (active) with IGROV1 ovarian. Moreover, the growth with OVCAR-3 ovarian is 55.4%; with HS 578T breast it was 65.9%; in the assay on NCI/ADR-RES ovarian, 56%.
Take `Clc1ccc(-c2nc3ccccc3s2)cc1Cl`: the growth is 104% with RPMI-8226 leukemia; 98.9% in the assay with OVCAR-8 ovarian; 103% in the assay with OVCAR-5 ovarian; 81.3% in the assay with OVCAR-4 ovarian; 108% with SK-OV-3 ovarian; 75% with IGROV1 ovarian. Moreover, the growth in the assay with OVCAR-3 ovarian was 92.7%; in the assay with HS 578T breast, 104%; in the assay with NCI/ADR-RES ovarian, 98.1%.
Turning to `Cc1ccc(CSC(=N)N)cc1C`, the growth with OVCAR-8 ovarian is 109%; in the assay with OVCAR-5 ovarian, 114%; with OVCAR-4 ovarian it was 101%; in the assay on SK-OV-3 ovarian, 111%; in the assay on IGROV1 ovarian it was 106%; in the assay on OVCAR-3 ovarian, 116%. Besides, the growth with HS 578T breast is 103%; with NCI/ADR-RES ovarian it was 98.8%.
Take `N/C(=N\S(=O)(=O)c1ccccc1)Nc1nc2ccccc2s1`: the growth in the assay with RPMI-8226 leukemia is 88.6%; in the assay on OVCAR-8 ovarian, 87.6%; in the assay with OVCAR-5 ovarian, 96.9%; in the assay on OVCAR-4 ovarian it was 100%; with SK-OV-3 ovarian, 85.4%; with IGROV1 ovarian, 90.8%. In addition, the growth with OVCAR-3 ovarian is 107%; with HS 578T breast it was 98.2%; with NCI/ADR-RES ovarian, 91.8%.
Turning to `COc1ccc(-c2ccc(C)n2-c2ccc(-c3nc4ccccc4s3)cc2)cc1`, the growth with RPMI-8226 leukemia was 70.4%; in the assay on OVCAR-8 ovarian, 95.8%; with OVCAR-5 ovarian it was 101%; with SK-OV-3 ovarian it was 80.3%; with IGROV1 ovarian it was 92.8%; with OVCAR-3 ovarian, 107%. In addition, the figures for the growth in the assay on HS 578T breast and in the assay on NCI/ADR-RES ovarian were 97.5% and 89.9%, respectively.
For `COc1cc(Nc2nc(N[C@H]3CCCC[C@@H]3N)nc3cc[nH]c(=O)c23)cc(OC)c1`, the growth in the assay on RPMI-8226 leukemia was 25%; with OVCAR-8 ovarian, 14.5%; in the assay on OVCAR-5 ovarian, 22.2%; in the assay with SK-OV-3 ovarian it was 24.1%; with IGROV1 ovarian, 8.81% (active); in the assay on OVCAR-3 ovarian, 70.4%. Also, the values for the growth with HS 578T breast and with NCI/ADR-RES ovarian were 53.6% and 100%, respectively.

The values are drawn from PubChem BioAssay (NCI).
